Most compounds without a hit are left out; they make up all but 3.1% or so of the library.
VDR inhibitor = Inhibitors of the vitamin D receptor (VDR): qHTS; Vitamin D3 receptor (Homo sapiens), P11473; VDR-SRC2-3 peptide fluorescence polarization, 2 h; Potency, µM, without a hit: max response, negative = inhibition, most hits filed as inhibitors; 400,000 compounds, 0.93% hits; AID 504847, 2011; note: potency is the fitted concentration of half-maximal effect; % is set by controls: 0 for no effect and ±100 for the full control effect
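The screen uses fluorescence polarization to detect compounds that interfere with recruitment of the SRC2-3 coactivator peptide to VDR; plates are read after 2 h at room temperature.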
Vif-APOBEC3G blk = qHTS for Inhibitors of Vif-A3G Interactions: qHTS | DNA dC->dU-editing enzyme APOBEC-3G (Homo sapiens), Q9HC16 | HeLa A3G-eYFP + Vif (tagged APOBEC3G with the HIV-1 protein that degrades it), YFP fluorescence, overnight | Potency, µM (highest dose often 46.1 µM), for the others: top-dose activity, negative = active, usual class: inhibitors | 410,000 compounds, 0.076% hits; note: potency is the fitted concentration of half-maximal effect; % is set by controls: 0 for no effect and ±100 for the full control effect; nearly all actives have a fitted effect of over 60% in size
Target sequence (Q9HC16 whole entry, looked up): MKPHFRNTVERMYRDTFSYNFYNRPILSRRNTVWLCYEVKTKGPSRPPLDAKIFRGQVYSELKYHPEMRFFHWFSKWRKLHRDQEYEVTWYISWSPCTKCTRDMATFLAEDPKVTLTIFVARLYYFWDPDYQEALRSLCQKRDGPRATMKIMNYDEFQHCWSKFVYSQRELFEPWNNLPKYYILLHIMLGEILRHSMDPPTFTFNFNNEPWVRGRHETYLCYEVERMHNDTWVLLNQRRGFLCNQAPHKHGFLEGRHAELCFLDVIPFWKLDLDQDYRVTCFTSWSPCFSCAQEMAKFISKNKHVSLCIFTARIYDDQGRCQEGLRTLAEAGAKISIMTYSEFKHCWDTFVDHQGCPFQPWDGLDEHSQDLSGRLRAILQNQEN
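Read-out is eYFP fluorescence (Ex 488/Em 500-530) from Vif-expressing HeLa A3G-eYFP cells; more signal means A3G escaped Vif-mediated degradation. Cells plated overnight, compound pinned in, incubated overnight at 37 deg C.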
Vif-A3F inh = qHTS for Inhibitors of Vif-A3F Interactions: qHTS; Potency, µM (titrated, usually from 46.1 µM), for the others: at the top dose activity, negative = active; HeLa A3F-eYFP + Vif (tagged APOBEC3F with the HIV-1 protein that degrades it), YFP fluorescence increase; 390,000 compounds, 0.2% hits; note: potency is the fitted concentration of half-maximal effect; % of control where 0% means no effect; nearly all actives have a fitted effect of over 65% in size
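HeLa cells stably expressing A3F-eYFP plus Vif, plated and incubated overnight at 37 deg C, then exposed to compounds overnight at 37 deg C. Blocked degradation read as raised yellow fluorescence (Ex 488/Em 500-530).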
PLK1 PBD block = qHTS for Inhibitors of PLK1-PDB (polo-like kinase 1 - polo-box domain): Primary Screen. Plk1 PBD binding of FITC phosphopeptide, fluorescence polarization. 360,000 compounds, 2.8% hits. Potency, µM, for inactives: max response, negative = inhibition, hits mostly inhibitors. Serine/threonine-protein kinase PLK1 (Homo sapiens), P53350; note: potency is the fitted concentration of half-maximal effect; series mostly up to about 57 µM; % is set by controls: 0 for no effect and ±100 for the full control effect; nearly all actives have a fitted effect of over 65% in size
TSHR antag = Antagonists of the Thyroid Stimulating Hormone Receptor: HTS campaign; 330,000 compounds, 0.2% hits; Thyrotropin receptor (Homo sapiens), P16473; activity change, negative = inhibition, % at 11.5 µM; TSHR-expressing cells, TSH-stimulated cAMP HTRF, 2 h; active compounds read low; AID 504810, 2011;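 active = activity change below a set negative limit, meaning inhibition stronger than a set level, cut at about -70% in these data; inconclusive = activity change between two set negative limits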; note: % is set by controls: 0 for no effect and ±100 for the full control effect
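Competitive HTRF cAMP read-out (cryptate anti-cAMP antibody, cAMP-d2; 30 min, room temperature) in freshly harvested TSHR cells. Compounds added before TSH at EC80 (4nM final), followed by 2 hours' incubation at 37 deg C.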
TbPYK confirm = qHTS of Trypanosoma Brucei Inhibitors: Confirmatory Assay for Cherry-picked Compounds | shares compounds with PLK1 PBD block | recombinant TbPYK, Kinase-Glo ATP luminescence | Potency, µM (doses to about 76.9 µM), without a hit: top-dose activity change, negative = inhibition, actives largely listed as inhibitors | 890 compounds, 67% hits; note: potency is the fitted concentration of half-maximal effect; % is set by controls: 0 for no effect and ±100 for the full control effect; nearly all actives have a fitted effect of over 70% in size
TbPYK ADP-Glo = qHTS of Trypanosoma Brucei Inhibitors: Orthogonal Assay for Cherry-picked Compounds; shares compounds with PLK1 PBD block; recombinant TbPYK, ADP-Glo luminescence, 60 min; Potency, µM (highest dose often 76.9 µM), for the others: at the top dose activity change, negative = inhibition, hits mostly inhibitors; 890 compounds, 62% hits; note: potency is the fitted concentration of half-maximal effect; % is set by controls: 0 for no effect and ±100 for the full control effect; nearly all actives have a fitted effect of over 75% in size
An asterisk follows results filed as active; ? = inconclusive; nt = no result given. Unless noted, calls come from the whole dose curve; as a rule, active = well fitted curve in the direction sought with a large enough effect; inconclusive = small, poorly fitted or top-dose-only effect, or another doubt; inactive = no such curve, though single readings can be large; an effect the other way counts as inactive or inconclusive.

SMILES	VDR inhibitor	Vif-APOBEC3G blk	Vif-A3F inh	PLK1 PBD block	TSHR antag	TbPYK confirm	TbPYK ADP-Glo
COc1ccc(C(=O)/C=C2/C(=O)Nc3ccccc32)cc1	?	-24%	-2%	-13%	-12	nt	nt
Cc1cccc(N2CCN(C(=O)CS(=O)(=O)c3cccc4nsnc34)CC2)c1C	6%	3%	0%	nt	nt	nt	nt
Cc1ccc(NC(=O)Cn2c(C)cc(C)c(C#N)c2=O)c(Cl)c1	-2%	1%	-3%	-10%	7	nt	nt
CCN(CC)C(=O)CSC1=C(C#N)C(c2cccs2)C=C(C)N1 (stereo not given)	4%	0%	-10%	?	-10	14µM*	14µM*
CN(Cc1ccccc1)C(=O)c1ccc2c(c1)N(Cc1ccc(Cl)cc1)C(=O)c1ccccc1S2=O (stereo not given)	-1%	-2%	-1%	nt	nt	nt	nt
COC(=O)c1sc(NC(=O)c2cc(-c3ccccc3)nc3ccccc23)c(C#N)c1C	?	-13%	-18%	2.7µM*	-48	7.1µM*	7.1µM*
CCc1cccc(NC(=O)CSC2=NS(=O)(=O)c3ccccc32)c1	13µM*	2%	-14%	11µM*	-1	18µM*	18µM*
Cc1nc(C)c(C(=O)N(c2ccc(F)cc2)C(C(=O)NCC2CCCO2)c2ccccc2)s1 (stereo not given)	?	0%	5%	?	-7	nt	nt
CC(Cl)OC(=O)Nc1cccc2cccnc12 (stereo not given)	5%	-2%	nt	nt	nt	nt	nt
CCOC(=O)c1sc(=S)n(-c2ccc(OC)cc2)c1C	-6%	0%	4%	-4%	-5	nt	nt
CCCNC(=O)N(C)C[C@@H]1Oc2ncc(Br)cc2C(=O)N([C@H](C)CO)C[C@@H]1C	nt	0%	-8%	-20%	nt	nt	nt
COc1ccc(C(=O)c2no[n+]([O-])c2C(=O)c2ccc(OC)cc2)cc1	?	?	4%	?	-4	nt	nt
COc1ccc(/C=C2\SC(=S)N(NS(=O)(=O)c3ccc(C)cc3)C2=O)c(OC)c1	-14%	0%	2%	?	12	nt	nt
CCN1C(=O)/C(=C2/C=Cc3cc(C)ccc3N2CC)N(C)C1=S	1%	-2%	5%	0%	-17	35µM*	-26%
N[C@H](C(=O)O)[C@H](O)C(=O)O	5%	nt	nt	nt	4	nt	nt
Cc1ccc(Cl)c(OCC(=O)Nc2ccccc2C(=O)NC2CC2)c1	8%	-7%	-13%	-2%	0	nt	nt
Cc1ccc(/C=C/C(=O)Nc2cccnc2)o1	-6%	-4%	1%	?	35	28µM*	40µM*
Cc1ccc(-n2nc3c(=O)n(CC(=O)NCCC(C)C)nc(C)c3c2C)cc1	8%	3%	-1%	nt	nt	nt	nt
COc1ccccc1CN1CCCC2(CCN(C(=O)c3c(C)noc3C)CC2)C1	0%	nt	nt	nt	nt	nt	nt
CC[C@H](C)[C@@H](NC(=O)O[C@@H]1C(=O)c2ccc(OC)cc2O[C@H]1c1cccc(C(F)(F)F)c1)C(=O)OC	-2%	nt	nt	nt	nt	nt	nt
O=C(NCc1ccco1)c1cc2ccc(O)cc2oc1=O	-5%	-2%	-13%	-13%	14	20µM*	3%
O=c1nccc(N/N=C/c2ccccc2O)[nH]1	-18%	-6%	2%	?	-7	?	4%
O=C1C(c2cc(=O)c3ccccc3[nH]2)=C(O)c2ccccc21	-4%	-10%	-2%	-4%	-33	2.8µM*	7.1µM*
C[C@@H]1C[C@@H]([C@@H](C)CC2CC(=O)NC(=O)C2)C(=O)[C@@H](C)C1	1%	nt	nt	nt	nt	nt	nt
COc1cc(/C=C/c2sc3ccccc3[n+]2CCCS(=O)(=O)[O-])ccc1O	-16%	-2%	-28%	37%	-29	16µM*	3%
SMILES	VDR inhibitor	Vif-APOBEC3G blk	Vif-A3F inh	PLK1 PBD block	TSHR antag	TbPYK confirm	TbPYK ADP-Glo
COc1cc(N2C(=O)C=CC2=O)ccc1N1C(=O)C=CC1=O	?	-15%	4%	2.4µM*	nt	1.1µM*	1.8µM*
O=c1[nH]c2ccc(Cl)cc2c(-c2ccccc2)c1SC(=S)N1CCOCC1	89µM*	-5%	0%	27µM*	-5	4.5µM*	5.6µM*
O=C(CCCCn1c(=S)[nH]c2ccsc2c1=O)NCc1ccc2c(c1)OCO2	-15%	-8%	13%	-27%	-4	0.35µM*	1.1µM*
CC(C)N1C(=O)S/C(=C/c2ccc3c(c2)n(C)c(=O)n3C)C1=O	-9%	5%	-1%	-2%	-12	nt	nt
COc1cccc(Nc2nc3ccc(OC)cc3s2)c1	-9%	0%	-12%	4%	-13	nt	nt
Cc1ccc(/C=C/C(=O)NCCc2ccccc2)o1	71µM*	-6%	-21%	27µM*	10	?	?
CCOC(=O)C1=C(C)NC(C)=C(C(=O)OCC)C1c1c(F)c(F)c(F)c(F)c1F	-6%	nt	nt	nt	-16	nt	nt
Cc1ccc(N2OC3C(=O)NC(=O)C3C2c2ccco2)cc1 (stereo not given)	-9%	0%	-2%	-4%	11	nt	nt
CC1C=CCC2C(=O)N(c3cccc(C(=O)NCc4ccccc4)c3)C(=O)C12 (stereo not given)	24%	1%	3%	-8%	-4	?	?
O=C1CSC(=S)N1N=Cc1c(O)ccc2ccccc12	?	-5%	2%	-10%	nt	?	16µM*
COc1cc(/C=C/c2cccc[n+]2C)ccc1OCC(=O)Nc1ccccc1C	11%	2%	14%	-5%	-10	nt	nt
O=C(O)c1ccccc1-c1nc(-c2ccccc2)c(-c2ccccc2)[nH]1	-13%	-4%	-13%	-5%	10	nt	nt
COCC(C)n1c(COc2ccccc2F)nnc1SCC(=O)Nc1oc(C)c2c(C)n[nH]c(=O)c12 (stereo not given)	-4%	2%	8%	-20%	16	20µM*	18µM*
Cc1cc(-c2cc(-c3ccc(Cl)cc3)nc(N)c2C#N)co1	?	-23%	-24%	21µM*	-16	-21%	40µM*
CC1CCCC(NC(=O)c2ccc3c(c2)N(Cc2ccccc2)C(=O)CS3=O)C1C (stereo not given)	16%	-2%	0%	-4%	-2	nt	nt
COc1ccc(C2=NN(c3ccccc3)C(=O)/C2=C\c2ccc(O)c(OC)c2)cc1	-10%	-5%	0%	?	-8	nt	nt

Compound activity: PubChem, National Center for Advancing Translational Sciences (NCATS)
